Measured values published in the supplement of paper PMC6555819.

Each sequence was assayed on FXR:RXRa (NR concentration 270 nM, RXRa partner concentration 90 nM) (assay: PBM binding z-score (relative to random genomic background probes); higher = stronger binding; sequences stand for … in GC…GCGATTGACAGCGTAGAATGAAGG).
How it was run: (§1)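 Ligand-free nuclear receptor dimers were applied to custom Agilent 4×180K protein-binding microarrays whose double-stranded probes carried direct-repeat seeds, single-nucleotide variants, half-site ablations and random human genomic background sequences in 34-nt variable regions. Incubation lasted 1 h. Binding z-scores were computed against the random background probes from regression-normalized fluorescence.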
Sequence CCTACTGGGCCATTCAGAGGTCAGTGATCATATG has a PBM binding z-score of 0.991.
For CCTCGGAGGACAACAGGAGGTTAGAGCTGCCAGA, the PBM binding z-score was -0.155.
In the case of TGAATCAGGTTAAAGATCAGGGAACGTGGCGTCG, the PBM binding z-score is reported as 0.631.
For CGTCCATGGTCAGCAGGTCAGTGAAAGCGACGTG, the PBM binding z-score was 0.175.
Sequence GCGACTGGGGCCAAGCAGGTTACCATAAGGTTGG has a PBM binding z-score of -0.268.
CTGGAAAGGTCGGTTGAGGTGAGTATACGGATAA showed a PBM binding z-score of 2.81.
For TCATATAGGTAAAGGTCAAAGTCGAACGATATGA, the PBM binding z-score was 6.53.
For ACAGACAGGTGATGGAGGTAACTCAGGCTATCAT, the PBM binding z-score was -0.104.
TTACCAAGGTGAGCTGAGGACGTTGATCCAACTC gave a PBM binding z-score of 1.1.
Work on TCTAGTTGGTCAAAGGTCACACACTCGAAATGCG yielded a PBM binding z-score of 6.09.
For ACTAGCAGGCCAAGGGTAACTCAAGATTAGTCCG, the PBM binding z-score was -0.105.
Sequence CGTCCCAGGTCAAAGGTCAGTGAAGAGATGACGG has a PBM binding z-score of 7.79.
GCGACTAGGGCAAAGCAGGTTACCATAAGGTTGG gave a PBM binding z-score of 0.0913.
Sequence ATCTCTAGGCAACCAAGTTCAGTGAATGCCGAAC has a PBM binding z-score of 0.291.
Sequence GCATATAGGAAATACAAGGTGAAAGTCCGATTGT has a PBM binding z-score of -0.0334.
Sequence ATCTCTAGGTAACCAAGTTCAGTTAATGCCGAAC has a PBM binding z-score of 0.988.
In the case of GCGACTGGGGCAAAGCAGGGTACCATAAGGTTGG, the PBM binding z-score is reported as -0.153.
CTACCAAGGTGAACAAGGTTGTTGATTACTATTC gave a PBM binding z-score of 0.708.
With CCTGCTAGGTCAATTGTCAGCTAAAGCAGCTCGC the PBM binding z-score was 2.8.
For GCTCGGAGGACAAGGTCATAGCTTTGTCCGTAGA, the PBM binding z-score was 4.1.
ACTCGGAGGAAAAAGGTCAGAGCTACGCCAGTGA was tested, and the PBM binding z-score was 2.49.
With TCTCGGAGGACACGAAGGTCAGAGCGTTCCAGAG the PBM binding z-score was 1.4.
GGAACGATGGCAAAGTTGATAGCATCTGTCGACG was tested, and the PBM binding z-score was -0.553.
With CCTATTAGTTGACCATAAGGGCAACCAAAGCTCG the PBM binding z-score was 1.06.
TCATATAGGTAAATGCTAGCTGAAAGTCCGATCT was tested, and the PBM binding z-score was 0.654.
For GCTAGCAGGCCATTTGGGTCACTCATTGACGGGC, the PBM binding z-score was 0.033.
With GGAACGGGGGCAAAGTTGATAGCATCTGTCGACG the PBM binding z-score was 3.75.
With TTACCAAGGTGAGCTGAGGTCGTTGGTCCAACTC the PBM binding z-score was 1.55.
CCTTGGAGGACAGAAGGTCAGAGCTGTCCGCTTT was tested, and the PBM binding z-score was 1.46.
CGATCTAGGTCAGAACAGGACAGTGAAGGATGAT showed a PBM binding z-score of 1.41.
Sequence TAGCCTAGGTCATGCGCGCCAGTATAGTGTCGGC has a PBM binding z-score of 4.7.
For GCTGCTAGGTCAGCTTGGTCAGCTAACGGGTACG, the PBM binding z-score was 1.35.
ACTATTAGTTTAGACGAGGGCAACCGATAGGTTG showed a PBM binding z-score of 0.453.
Sequence TCTTGTAGATCAGCAGGAGGTTAAGAAAGATCGA has a PBM binding z-score of -0.201.
In the case of GCTAGCAGGCCATTGGGGTCACTCAATGACGGGC, the PBM binding z-score is reported as 2.93.
For ACAGACAGGTGAAGAAGGTAACTCAGGCTATCAT, the PBM binding z-score was 0.248.
Sequence TCTTGTAGATCACAGGTTAAGAAAGCCGAAGCCT has a PBM binding z-score of 0.701.
Work on CCTAGTTGGTCAAGGTCACACACGCTATAGGTAC yielded a PBM binding z-score of 4.71.
TAGCCTAGGTCATTCAGGGTCCAGTATAGAAAGC showed a PBM binding z-score of 4.67.
In the case of CAAACTAGGTCAGGAGGTCAAAGTCCGCTTCCCG, the PBM binding z-score is reported as 5.51.

Each sequence was assayed on LXRa:RXRa (NR concentration 270 nM, RXRa partner concentration 90 nM) in the same assay as above.
How it was run: as §1
CCTACTGGGCCATTCAGAGGTCAGTGATCATATG was tested, and the PBM binding z-score was 1.94.
Work on CCTCGGAGGACAACAGGAGGTTAGAGCTGCCAGA yielded a PBM binding z-score of -0.0847.
TGAATCAGGTTAAAGATCAGGGAACGTGGCGTCG showed a PBM binding z-score of 0.732.
For CGTCCATGGTCAGCAGGTCAGTGAAAGCGACGTG, the PBM binding z-score was -0.104.
GCGACTGGGGCCAAGCAGGTTACCATAAGGTTGG showed a PBM binding z-score of -0.471.
Work on CTGGAAAGGTCGGTTGAGGTGAGTATACGGATAA yielded a PBM binding z-score of 1.32.
TCATATAGGTAAAGGTCAAAGTCGAACGATATGA gave a PBM binding z-score of 6.13.
Work on ACAGACAGGTGATGGAGGTAACTCAGGCTATCAT yielded a PBM binding z-score of -0.199.
In the case of TTACCAAGGTGAGCTGAGGACGTTGATCCAACTC, the PBM binding z-score is reported as -0.166.
TCTAGTTGGTCAAAGGTCACACACTCGAAATGCG showed a PBM binding z-score of 5.91.
For ACTAGCAGGCCAAGGGTAACTCAAGATTAGTCCG, the PBM binding z-score was 0.773.
CGTCCCAGGTCAAAGGTCAGTGAAGAGATGACGG was tested, and the PBM binding z-score was 6.36.
With GCGACTAGGGCAAAGCAGGTTACCATAAGGTTGG the PBM binding z-score was 0.121.
ATCTCTAGGCAACCAAGTTCAGTGAATGCCGAAC was tested, and the PBM binding z-score was 0.227.
For GCATATAGGAAATACAAGGTGAAAGTCCGATTGT, the PBM binding z-score was -0.148.
ATCTCTAGGTAACCAAGTTCAGTTAATGCCGAAC showed a PBM binding z-score of 1.26.
With GCGACTGGGGCAAAGCAGGGTACCATAAGGTTGG the PBM binding z-score was -0.295.
CTACCAAGGTGAACAAGGTTGTTGATTACTATTC was tested, and the PBM binding z-score was 0.561.
CCTGCTAGGTCAATTGTCAGCTAAAGCAGCTCGC showed a PBM binding z-score of 2.
Sequence GCTCGGAGGACAAGGTCATAGCTTTGTCCGTAGA has a PBM binding z-score of 3.71.
ACTCGGAGGAAAAAGGTCAGAGCTACGCCAGTGA showed a PBM binding z-score of 3.
Work on TCTCGGAGGACACGAAGGTCAGAGCGTTCCAGAG yielded a PBM binding z-score of 1.13.
Sequence GGAACGATGGCAAAGTTGATAGCATCTGTCGACG has a PBM binding z-score of -0.632.
Work on CCTATTAGTTGACCATAAGGGCAACCAAAGCTCG yielded a PBM binding z-score of 0.507.
TCATATAGGTAAATGCTAGCTGAAAGTCCGATCT was tested, and the PBM binding z-score was 0.665.
For GCTAGCAGGCCATTTGGGTCACTCATTGACGGGC, the PBM binding z-score was -0.0107.
GGAACGGGGGCAAAGTTGATAGCATCTGTCGACG showed a PBM binding z-score of 3.32.
For TTACCAAGGTGAGCTGAGGTCGTTGGTCCAACTC, the PBM binding z-score was 1.34.
CCTTGGAGGACAGAAGGTCAGAGCTGTCCGCTTT was tested, and the PBM binding z-score was 1.83.
With CGATCTAGGTCAGAACAGGACAGTGAAGGATGAT the PBM binding z-score was 0.482.
Work on TAGCCTAGGTCATGCGCGCCAGTATAGTGTCGGC yielded a PBM binding z-score of 3.47.
In the case of GCTGCTAGGTCAGCTTGGTCAGCTAACGGGTACG, the PBM binding z-score is reported as 0.704.
ACTATTAGTTTAGACGAGGGCAACCGATAGGTTG showed a PBM binding z-score of 0.483.
TCTTGTAGATCAGCAGGAGGTTAAGAAAGATCGA showed a PBM binding z-score of 0.985.
GCTAGCAGGCCATTGGGGTCACTCAATGACGGGC was tested, and the PBM binding z-score was 2.47.
Sequence ACAGACAGGTGAAGAAGGTAACTCAGGCTATCAT has a PBM binding z-score of 0.203.
With TCTTGTAGATCACAGGTTAAGAAAGCCGAAGCCT the PBM binding z-score was 0.575.
In the case of CCTAGTTGGTCAAGGTCACACACGCTATAGGTAC, the PBM binding z-score is reported as 4.18.
Sequence TAGCCTAGGTCATTCAGGGTCCAGTATAGAAAGC has a PBM binding z-score of 4.27.
In the case of CAAACTAGGTCAGGAGGTCAAAGTCCGCTTCCCG, the PBM binding z-score is reported as 5.22.
